Test results as given in PubChem BioAssay (EPA / NIEHS).
Active and inactive are the calls of the source. The calls were made as follows: active = hit-call score of the fitted dose curve at least 0.9, where 1 is the maximum; inactive = score below 0.9.

Test: CCTE_Shafer_MEA_acute_firing_rate_mean: CCTE's Neural Acute Assay for Mean Firing Rate, Shafer Lab (AID 2284009)
Procedure: CCTE_Shafer_MEA_acute assay is conducted using Axion Biosystems 48 well microelectrode array (MEA) plates and Maestro recording system. Each well of the MEA plate contains a grid of 16 microelectrodes embedded in the culture surface. Electrically active cells, such as neurons, can be cultured over the electrodes, and electrical activity in these cells can be recorded extracellularly. The spontaneous firing of neurons is captured from each electrode on a microsecond timescale providing both temporally and spatially precise data. […] The CCTE_Shafer_MEA_acute assay uses primary cultures of rat cortical neurons. As these cultures mature over time, neural networks develop functional activity and form cohesive networks in which electrical activity can be highly coordinated. Baseline 40-minute recordings are made on days post-plating 13 or 15, followed by a secondary 40-minute recording after chemical exposure.CCTE_Shafer_MEA_acute_firing_rate_mean is a component of the CCTE_Shafer_MEA_acute assay. It measures the frequency number of spikes (action potential firings) as the total number of spikes divided by the length of the recording in a microelectrode array (MEA) using Axion Biosystems Maestro 768 channel amplifier with the AxIS adaptive spike detector. The firing rate is divided by the number of electrodes to report a well-mean value. The recordings before and after chemical treatment are used to calculate a percent change in the mean firing rate in each well.Data from the assay component CCTE_Shafer_MEA_acute_firing_rate_mean was analyzed into 1 assay endpoint. This assay endpoint, CCTE_Shafer_MEA_acute_firing_rate_mean, was analyzed in the negative analysis fitting direction relative to DMSO as the negative control and baseline of activity. Using a type of functional reporter, gain or loss-of-signal activity can be used to understand electrical activity.
Spontaneous activity in the cortical cultures was recorded using an Axion Biosystems Maestro 768 channel amplifier and Axion Integrated Studios (AxIS) v1.8 (or later) software. The amplifier recorded from all channels simultaneously (gain = 1200 x; sampling rate = 12.5 kHz/channel): raw signals were filtered with a Butterworth band-pass filter (300-5000 Hz), which filters out slower local field potentials leaving only fast potentials, i.e., "spikes", arising from extracellular currents associated with action potentials (Pine 2006; Wheeler and Nam 2011). On-line spike detection of filtered signals was conducted with the AxIS adaptive spike detector, using a threshold of 8x the root mean squared (rms) noise on each channel. Any electrodes with rms noise levels greater than 5 uV were grounded (e.g., no data were recorded). Once grounded, an electrode was grounded for the duration of the experiment. All recordings were conducted at 37 C. Wells were deemed usable if on the day of the exposure >/= 10 electrodes were active (defined as >/= 5 spikes/min). On DIV 13 or 15, a minimum of three wells from one cortical culture preparation were treated with each compound (0.03-40 uM). Prior to recording baseline activity, each mwMEA plate was placed in the Maestro at 37 C and allowed to sit for 20 min while firing rates stabilized. Baseline activity (40 min) was recorded before the addition of each compound. An additional 40 min of spontaneous activity was recorded in the presence of each compound. Changes in network parameters relative to baseline were assessed following compound treatment.

| Compound | outcome | AC50 |
| --- | --- | --- |
| COCC(=O)N(c1c(C)cccc1C)C(C)C(=O)OC (stereo unspecified) | inactive | – |
| CNC(=O)Oc1cccc2ccccc12 | inactive | – |
| CCCC(=NOCC)C1=C(O)CC(CC(C)SCC)CC1=O (stereo unspecified) | – | 11.1 µM (active) |
| CC(C)C1(C)N=C(c2ncccc2C(=O)O)NC1=O (stereo unspecified) | inactive | – |
| N#Cc1c[nH]cc1-c1cccc2c1OC(F)(F)O2 | – | 4.27 µM (active) |
| COP(=S)(OC)SCn1nnc2ccccc2c1=O | inactive | – |
| CCOP(=O)(OCC)Oc1nc(Cl)c(Cl)cc1Cl | – | 3.95 µM (active) |
| CCOC(=O)C(C)OC(=O)c1cc(Oc2ccc(C(F)(F)F)cc2Cl)ccc1[N+](=O)[O-] (stereo unspecified) | – | 5.46 µM (active) |
| CCOc1cc(C(C)(C)C)ccc1C1COC(c2c(F)cccc2F)=N1 (stereo unspecified) | – | 3.32 µM (active) |
| C=C(C)CN(CC)c1c([N+](=O)[O-])cc(C(F)(F)F)cc1[N+](=O)[O-] | – | 31.9 µM (active) |
| CCCN(CC)CC1COC2(CCC(C(C)(C)C)CC2)O1 (stereo unspecified) | inactive | – |
| CC(C)N1C(=O)N(c2ccccc2)CSC1=NC(C)(C)C | – | 5.27 µM (active) |
| CC(C)=CC1C(C(=O)OCc2coc(Cc3ccccc3)c2)C1(C)C (stereo unspecified) | inactive | – |
| COC(=O)N(C(=O)N1CO[C@@]2(C(=O)OC)Cc3cc(Cl)ccc3C2=N1)c1ccc(OC(F)(F)F)cc1 | – | 8.24 µM (active) |
| Cc1nc(N(C)C)nc(OC(=O)N(C)C)c1C | inactive | – |
| CC1(C)C(C(=O)OC(C#N)c2cccc(Oc3ccccc3)c2)C1(C)C (stereo unspecified) | inactive | – |

| Compound | outcome | AC50 |
| --- | --- | --- |
| CO/N=C(/C1=NOCCO1)c1ccccc1Oc1ncnc(Oc2ccccc2Cl)c1F | – | 7.18 µM (active) |
| CCOc1nc(F)cc2nc(S(=O)(=O)Nc3c(Cl)cccc3Cl)nn12 | inactive | – |
| Clc1nc(Cl)nc(Nc2ccccc2Cl)n1 | inactive | – |
| CCCCC(O)(Cn1cncn1)c1ccc(Cl)cc1Cl (stereo unspecified) | inactive | – |
| OC(c1ccc(Cl)cc1)(c1ccc(Cl)cc1)C(Cl)(Cl)Cl | – | 2.15 µM (active) |
| Nc1c(Cl)c(F)nc(OCC(=O)O)c1Cl | inactive | – |
| Cc1c(COC(=O)[C@@H]2[C@H](/C=C(\Cl)C(F)(F)F)C2(C)C)cccc1-c1ccccc1 | inactive | – |
| N#CN=C1SCCN1Cc1ccc(Cl)nc1 | inactive | – |
| CC1(C)CCC(=Cc2ccc(Cl)cc2)C1(O)Cn1cncn1 (stereo unspecified) | inactive | – |
| CC(C)N1C(=O)c2ccccc2NS1(=O)=O | inactive | – |
| CN/C(=N\[N+](=O)[O-])NCc1cnc(Cl)s1 | inactive | – |
| Cn1c(-c2ccccc2)cc(-c2ccccc2)[n+]1C | – | 1.05 µM (active) |
| O=C(Nc1ccccc1-c1ccc(Cl)cc1)c1cccnc1Cl | inactive | – |
| CC1(C)C(C=C(Cl)Cl)C1C(=O)OC(C#N)c1cccc(Oc2ccccc2)c1 (stereo unspecified) | inactive | – |
| Cc1ccc(N=CN(C)C=Nc2ccc(C)cc2C)c(C)c1 | – | 0.125 µM (active) |
